Screening results deposited in PubChem BioAssay by National Center for Advancing Translational Sciences (NCATS).
KB-3-1 tox = KB-3-1 parental cell cytotoxicity; hit rate 1.4% among 400,000; KB-3-1 viability, CellTiter-Glo ATP luminescence, 72 h; Potency, µM (series often up to 46.1 µM), hits mostly cytotoxic; further: nearly all actives have a fitted effect of over 60% in size
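Cytotoxicity measured as CellTiter-Glo luminescence after 72 h at 37 C. Compound titrations were pinned onto drug-naive KB-3-1 parental adenocarcinoma cells grown in DMEM with 10% FBS, and normalized data fitted to concentration-response curves.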
HT1080 IDH1KD tx = HT-1080 IDH1 knockdown cell toxicity (counter line) | HT-1080 IDH1 knockdown viability, ATP luminescence, 48 h | Potency, µM (titrated, usually from 46.1 µM), for inactives: at the highest dose activity, negative = toxicity, hits mostly cytotoxic | hit rate 2% among 360,000;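 further: 0% = DMSO wells and -100% = cell-free medium wells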
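Viability of IDH1-knockdown HT-1080 fibrosarcoma cells was assessed by CellTiter-Glo after 48 h at 37 °C with titrated compound; concentration-effect curves were classified by fit quality and response size.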
DT40 TDP1 CPT = DT40-hTDP1 cell growth loss with CPT; Potency, µM (highest dose often 46.2 µM), for inactives: top-dose activity change, negative = growth inhibition, hits mostly inhibitors; hit rate 12% among 420,000; chicken DT40 Tdp1-/-;hTDP1 cells + 20 nM CPT, ATP luminescence, 48 h; AID 686979; further: nearly all actives have a fitted effect of over 55% in size
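Cell growth measured by CellTiter-Glo luminescence after a minimum 48 h, 37 C compound exposure with 20 nM CPT in Tdp1-knockout DT40 cells stably expressing hTDP1, seeded 400/well; qHTS titration format.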
TDP1 cell noCPT = qHTS for Inhibitors of human tyrosyl-DNA phosphodiesterase 1 (TDP1): qHTS in cells in absence of CPT. Potency, µM (top dose mostly 46.2 µM), inactives show at the highest dose activity change, negative = growth inhibition, most hits filed as inhibitors. DT40 Tdp1-/- hTDP1 cells, no CPT, ATP luminescence, 48 h. hit rate 15% among 420,000; further: nearly all actives have a fitted effect of over 55% in size
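Luminescent ATP content (CellTiter-Glo) served as the growth readout. Knockout chicken DT40 cells expressing human TDP1 were exposed to compounds without camptothecin for a minimum 48 hr at 37 °C.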
HT1080-NT tox = kills 2HG-producing HT-1080-NT fibrosarcoma cells; HT-1080-NT fibrosarcoma viability, CellTiter-Glo ATP luminescence, 48 h; Potency, µM (titrated, usually from 46.1 µM), without a hit: at the top dose activity, negative = less viability, hits mostly cytotoxic; hit rate 1.6% among 360,000;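 further: NT is the 2HG producing partner of a matched IDH1 knockdown line; 0% = DMSO-treated cells and -100% = media-only wells without cells; nearly all actives have a fitted effect of over 55% in size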
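HT-1080-NT fibrosarcoma cells (2HG-overproducing), 750 cells/well in RPMI with 5% FBS, dosed after 2 h and incubated 48 h at 37C. CellTiter-Glo luminescence normalized to DMSO and no-cell wells; concentration-response curves fitted and classed.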
KB-V1 cytotox = KB-V1 MDR subline cytotoxicity | KB-V1 MDR cells viability, CellTiter-Glo, 72 h | hit rate 3.4% among 400,000 | Potency, µM (top dose mostly 46.1 µM), actives largely listed as cytotoxic | AID 1347076; further: nearly all actives have a fitted effect of over 60% in size
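Readout: CellTiter-Glo luminescence, 10 min after addition. Cells: KB-V1 MDR subline, 72 h at 37 degrees C with compound. Analysis: corrected, normalized data fitted to concentration-effect curves.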
The depositor's hits bear a star; i = inactive; ? = inconclusive; . = no result shown; [ ] = another dose, or the depositor's remark. A selection: hits, their analogues and other compounds. The true share with any hit is near 19%. The call rests on the fitted dose curve; in most records, active means well fitted curve in the direction sought with a large enough effect; inconclusive means small, poorly fitted or top-dose-only effect, or another doubt; inactive means no such curve, though single readings can be large; an effect the other way counts as inactive or inconclusive. Unless noted, on the % scale 0 is the no-effect control and ±100 the full control effect; potency means the concentration at half of the fitted maximal effect.

SMILES | KB-3-1 tox | HT1080 IDH1KD tx | DT40 TDP1 CPT | TDP1 cell noCPT | HT1080-NT tox | KB-V1 cytotox
Cc1ccc(CCNC(=O)c2cc3sccc3n2Cc2ccc(F)cc2)cc1 | i | . | -20% | ? | . | i
O=C(Nc1cc(N2CCOCC2)ncn1)c1ccc(F)cc1 | 16µM* | -26% | -13% | 5.8µM* | -6% | i
COc1ccc(NC(=O)c2nc(C)n(-c3ccc([N+](=O)[O-])cc3)n2)cc1 | i | 2% | 6% | -12% | -1% | i
Cc1cc(Nc2ccc(Cl)cc2)nc(-c2ccccc2O)n1 | i | ? | ? | 26µM* | ? | i
O=C(C1CCCN(S(=O)(=O)Cc2ccccc2)C1)N1CCC(Cc2ccccc2)CC1 (configuration not stated) | i | -15% | 16µM* | 10µM* | -26% | ?
CC(=O)NS(=O)(=O)c1ccc(N=c2ssc3c2-c2cc(C)c(C)cc2NC3(C)C)cc1 | i | ? | -20% | ? | ? | i
O=c1c2ccccc2nc(COc2ccccc2)n1/N=C/c1cn[nH]c1-c1ccccc1 | i | -27% | 21µM* | 16µM* | -24% | 21µM*
CCOC(=O)c1cccc(NC(=O)NCCc2c(C)nn(C)c2C)c1 | i | . | -14% | ? | . | i
CC(C)CN(C(=O)c1ccc(-n2cncn2)c([N+](=O)[O-])c1)C1CCS(=O)(=O)C1 (configuration not stated) | i | 5% | 3% | -6% | 5% | i
Nc1nc(CN2CCN(C(c3ccccc3)c3ccccc3)CC2)nc(Nc2ccccc2)n1 | i | ? | ? | 23µM* | ? | i
C=CCC[C@H](Cc1ccc(F)cc1)C(=O)OC[C@H](Cc1c[nH]c2ccccc12)NC(=O)[C@@H](CC=C)CC(=O)N[C@H](CO)Cc1ccccc1 | ? | 18µM* | ? | -81% | 21µM* | i
O=C(Nc1ccccc1)Nc1ccc2nnsc2c1 | ? | ? | 21µM* | 16µM* | ? | ?
Cc1cc(C)c(NC(=O)Nc2ccc3snnc3c2)c(C)c1 | i | . | ? | 18µM* | . | i
N#Cc1c(N)nc(SCC(=O)C23CC4CC(CC(C4)C2)C3)c(C#N)c1-c1ccc(Cl)cc1 | i | -9% | ? | ? | -4% | ?
Cc1ccc(C)c(S(=O)(=O)N2CCN(CC(=O)Nc3sccc3C#N)CC2)c1 | i | -13% | 16µM* | 18µM* | -7% | ?
O=C(NNC(=O)C12CC3CC(CC(C3)C1)C2)c1ccccc1O | ? | ? | 8.2µM* | 8.2µM* | -17% | i
CC[C@]1(C(=O)OC)[C@H]2C(=O)N(Cc3ccccc3)C(=O)[C@H]2[C@H]2CN(C)C(=NC)N21 | i | 12% | 15% | -5% | 14% | i
CCOC(=O)c1sc(=S)n(C)c1NC(=O)c1ccc(C(C)(C)C)cc1 | ? | 16µM* | ? | ? | ? | ?
CC1CCN(C(=O)CN(Cc2ccc(F)cc2)S(C)(=O)=O)CC1 | i | 1% | 32% | -17% | 15% | i
COc1ccc(C(=O)n2c(N)nc3ccccc32)cc1OC | i | 19% | ? | ? | 19% | i
COc1ccc2[nH]cc(C=O)c2c1 | i | 10% | -7% | -10% | 9% | i
Cc1ccsc1C1Nc2ccccc2-c2nc3ccccc3n21 (configuration not stated) | i | 9% | ? | ? | 1% | i
CCCCNCC(O)(c1ccc(Cl)cc1)c1ccc(Cl)cc1 | i | 18µM* | 15µM* | 23µM* | ? | i
CCCNC(=O)c1cnc2sc(N3CCCCCC3)nn2c1=O | . | . | -23% | ? | . | .
O=C(CSc1ccc2ccccc2n1)Nc1ccc(N2CCOCC2)cc1 | i | -13% | 22% | -12% | 0% | i
